# Measurements published in the supplement of paper PMC6555819.
# Tests used:
# Assay in all cases: PBM binding z-score (relative to random genomic background probes); higher = stronger binding; sequences stand for … in GC…GCGATTGACAGCGTAGAATGAAGG
# [1] = test system: FXR:RXRa (NR concentration 270 nM, RXRa partner concentration 90 nM)
# How it was run: (§1)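 Binding z-scores were set against random background probes. The data came from custom Agilent 4×180K protein-binding microarrays carrying double-stranded probes with 34-nt variable regions, incubated 1 h with ligand-free nuclear receptor dimers. Partner-specific antibodies detected binding, and scanned fluorescence was regression-normalized.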
# [2] = test system: LXRa:RXRa (NR concentration 270 nM, RXRa partner concentration 90 nM)
# How it was run: as §1
# [3] = test system: LXRa homodimer (NR concentration 270 nM)
# How it was run: as §1
# [4] = test system: LXRb:RXRa (NR concentration 270 nM, RXRa partner concentration 90 nM)
# How it was run: as §1
# [5] = test system: LXRb homodimer (NR concentration 270 nM)
# How it was run: as §1
# [6] = test system: PPARa:RXRa (NR concentration 270 nM, RXRa partner concentration 90 nM)
# How it was run: as §1
# [7] = test system: PPARg:RXRa (NR concentration 180 nM, RXRa partner concentration 90 nM)
# How it was run: as §1
# [8] = test system: PPARg:RXRa 270nM:90nM, anti-RXR (NR concentration 270 nM, RXRa partner concentration 90 nM)
# How it was run: as §1
# [9] = test system: PPARg:RXRa 30nM:10nM, anti-RXR (NR concentration 30 nM, RXRa partner concentration 10 nM)
# How it was run: as §1
# [10] = test system: PPARg:RXRa 90nM:30nM, anti-RXR (NR concentration 90 nM, RXRa partner concentration 30 nM)
# How it was run: as §1
Sequence,PBM binding z-score [1],PBM binding z-score [2],PBM binding z-score [3],PBM binding z-score [4],PBM binding z-score [5],PBM binding z-score [6],PBM binding z-score [7],PBM binding z-score [8],PBM binding z-score [9],PBM binding z-score [10]
CAAACTATGTCAAGGTCAAAGTCGGTTTGTGCCA,4.77,4.95,4.54,4.26,1.75,4.65,4.09,4.7,2.24,3.82
TAGCCTAGGTCAGCTCGGGCCAGTATACGCTATA,2.43,1.05,-0.68,0.599,-1.22,1.66,0.605,0.958,-0.317,0.418
CCTCGGAGGACAGAAGGTCGGAGCTGTCCGCTTT,-0.221,-0.259,-0.611,-0.529,-0.931,-0.47,-0.973,-0.664,-1.51,-1.26
CGTCCAAGGACAGAGAGGTCAGTGAATGCCGAGT,1.59,1.6,1.09,1.72,-0.627,2.13,0.584,0.665,-0.328,-0.223
TCTAGTTGGTCAAGGGTCACACACTCGAAATGCG,4.17,3.76,1.25,4.01,0.821,5.27,9.83,8.51,9.9,9.97
TCTATTAGTTGTAGGGCAACCGACGAGTCCGTTT,0.532,0.422,0.481,0.268,0.355,1.1,0.164,1.78,3.28,2.49
CCGACTGGGGCAAGGTTACCATAACGCACAGCCA,0.287,0.668,-0.166,0.835,-1.25,2.12,2.78,3.43,1.23,2.86
CAAACTAGGTCATGAGGTCAAAGTCCGCTTCCCG,6.96,6.16,5.21,4.92,1.82,6.48,9.89,8.16,6.58,8.76
GCATATAGGTAACACAAGGTGAAAGTCCGATTGT,0.896,3.64,-0.04,1.36,-0.351,2.19,2.09,2,0.512,1.26
AGGATGAGGTTATACGTAGATCAGGGAAGAAAGT,2.42,1.94,0.445,2.03,0.715,2.62,1.16,1.11,0.501,0.724
TCTAGTGGGTCACGGAGGTCACACACGACGGGTA,6.17,5.14,2.85,4.62,0.568,5.74,9.39,7.63,5.61,7.51
CAAACTACGTCACGAAAGGTCAAAGTCGAATGAC,5.17,6.32,6.22,5.7,2.44,5.11,3.01,4.1,1.58,3
CTCGAAAGGTCGTTTGAGGTGAGTATACGGATAA,6.16,4.77,0.74,3.96,1.09,4.99,2.46,3.47,1.38,2.14
ATCGAAAGGTCGAAGGTAAGTATACCCACCCGAA,3.95,3.26,0.165,2.83,0.858,4.25,3.8,3.88,1.59,2.86
ATCTCTAGGTAAGACTCAGTTCAGTGAGGAACGC,0.151,0.565,0.658,-0.0789,0.649,0.134,0.166,0.25,0.0695,0.181
AATAAAGGGTCACTAGGCCAGAGTAGGTACGAAT,6.74,5.35,1.44,4.42,1.27,6.36,8.19,6.96,3.48,6.22
CAAACTATGTCACAGAGGTCAAAGTCCGTGCGTA,5.6,5.73,5.85,5.11,2.14,5.51,6.2,6.01,3.36,5.69
CAAACTAGGTCAAACGTCAAAGTCGAGCCAACCA,5.56,4.17,1.04,3.16,1.12,6.14,10.8,9.01,8.48,9.75
CCTAGCAGGCCAATCTGGATCACTCAAGGCTTGA,-0.3,-0.327,-0.53,-0.467,-0.696,-0.131,0.141,-0.529,-0.702,-0.514
CGAACGAGGGCATGAGTTGATAGGAAATGCCGAT,0.317,0.134,-0.459,-0.00432,-0.811,1.27,1.61,1.43,0.315,0.987
GCGACAGGGGCAAAGCAGGTTACCATAAGGTTGG,0.475,1.06,-0.402,0.691,-0.988,1.41,0.589,0.106,-0.427,-0.446
GCGGCTAGGTCAACTGATGGTCAGCTAAAGCTCG,4,2.78,0.177,1.99,-0.808,3.56,2.23,2.36,0.0288,1.44
CCGAGTAGGTTATGGGGGATTCAGGCAACGGTGA,1.01,1.49,0.84,3.36,6.87,2.55,2.34,4.36,1.98,3.77
